Only some compounds are listed: those with a hit (about 11% of all), similar ones and a draw of the others.
HPGD block = qHTS Assay for Inhibitors of HPGD (15-Hydroxyprostaglandin Dehydrogenase); purified HPGD, NADH fluorescence kinetic, PGE2 substrate; Potency, µM, for inactives: at the top dose activity change, negative = inhibition, hits mostly inhibitors; hit rate 4.3% among 150,000; 15-hydroxyprostaglandin dehydrogenase [NAD(+)] (Homo sapiens), P15428; further: potency means the concentration at half of the fitted maximal effect
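20 nM HPGD preincubated 15 min at room temperature with compound in 50 mM Tris-HCl pH 8, 0.01% Tween 20. Started with 1 mM NAD+ and 30 uM prostaglandin E2; NADH fluorescence (360/450 nm) read 5 times over 30-s intervals, last minus first.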
ALDH1A1 inh = qHTS Assay for Inhibitors of Aldehyde Dehydrogenase 1 (ALDH1A1); Aldehyde dehydrogenase 1A1 (Homo sapiens), P00352; hit rate 7.3% among 220,000; Potency, µM (series often up to 75.3 µM), for inactives: at the highest dose activity, negative = inhibition, usual class: inhibitors; AID 1030, 2008; Purified ALDH1A1, NADH fluorescence, propionaldehyde substrate;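 further: potency means the concentration at half of the fitted maximal effect; plate controls were no enzyme wells and a reference inhibitor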
Target sequence (P00352 whole entry, looked up): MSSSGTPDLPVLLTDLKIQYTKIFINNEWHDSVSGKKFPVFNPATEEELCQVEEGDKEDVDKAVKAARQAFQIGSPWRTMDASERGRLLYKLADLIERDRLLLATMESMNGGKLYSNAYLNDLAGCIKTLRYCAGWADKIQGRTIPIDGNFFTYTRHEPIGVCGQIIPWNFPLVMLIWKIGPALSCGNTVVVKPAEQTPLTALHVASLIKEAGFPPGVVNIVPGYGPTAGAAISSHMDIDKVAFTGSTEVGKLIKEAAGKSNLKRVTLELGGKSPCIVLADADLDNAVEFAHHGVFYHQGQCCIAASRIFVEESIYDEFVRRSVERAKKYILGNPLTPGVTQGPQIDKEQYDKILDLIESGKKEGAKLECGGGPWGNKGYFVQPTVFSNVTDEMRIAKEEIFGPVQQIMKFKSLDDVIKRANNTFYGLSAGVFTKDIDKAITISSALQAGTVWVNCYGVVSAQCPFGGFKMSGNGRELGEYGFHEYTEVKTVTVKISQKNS
PNC inhibitor = High Content Assay for Compounds that inhibit the Assembly of the Perinucleolar Compartment; activity change (PNC), negative = inhibition, % at 10 µM; hit rate 3.1% among 140,000; PC3M PTB-GFP, PNC prevalence imaging, 16 h; active compounds read low;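 active means readout at or below -70, meaning at least 70% loss of cells showing the perinucleolar compartment, a nuclear body marking cancer cells; inconclusive means readout between -30 and a set limit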;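 further: plate controls were DMSO wells for no effect and camptothecin positive control wells for full effect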
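PC3M cells stably expressing PTB-GFP, 750–1000 cells/well, treated 16 h at 37 °C with compound (23 nl of library stock), in duplicate. After paraformaldehyde fixation and Hoechst stain, imaged at 20x; PNC prevalence scored by image analysis.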
Starred values were filed as active, the others as inactive; ? = inconclusive; · = not tested or not shown; [ ] = another dose, or the depositor's remark. Unless noted, the call rests on the fitted dose curve; in most records, active means well fitted inhibition curve with a large enough effect (not every such curve was filed as active); inconclusive means small, poorly fitted or top-dose-only effect, or another doubt; inactive means no such curve, though single readings can be large or run the other way. Unless noted, on the % scale 0 is the no-effect control and ±100 the full control effect.

SMILES	HPGD block	ALDH1A1 inh	PNC inhibitor
CSc1ccc(S(=O)(=O)Nc2ccc(OCC(=O)N3CCOCC3)cc2)cc1	·	13µM*	·
O=[N+]([O-])c1ccc([N+](=O)[O-])c(Nc2ccc(N3CCOCC3)cc2)c1	·	-9%	·
CN(C)CCCN1CCC2(CCC(C(C)(C)C)CC2)CC1	-14%	8%[13.5 µM]	·
N#Cc1cccc(NC(=O)N2CC3(CCN(C(=O)c4cc(C(F)(F)F)cc(C(F)(F)F)c4)CC3)C2)c1	-5%	-1%	·
O=C(NCCC1=CCCCC1)c1cc(-c2ccccn2)nc2ccccc12	·	6%	·
O=C(/C=C/c1ccco1)NCCc1ccccc1	·	22µM*	·
O=C1CCC(=O)N1CC(=O)N(c1ccccc1)c1ccccc1	·	-9%	·
Cc1oc(-c2ccc(Cl)cc2)nc1CN1CCCC(C(=O)N2CCN(C(=O)c3ccco3)CC2)C1 (stereo unspecified)	-1%	-8%	?
COC(=O)C(C)Sc1nnc2n(-c3cccc(C)c3)c(=O)c3c4c(sc3n12)CCCC4 (stereo unspecified)	-9%	1%	-17
N#CC(C#N)=C1C=CC=CN1/C(=C\c1ccco1)C(=O)c1ccc(-c2ccccc2)cc1	-26%	-15%	-11
COc1cccc(Nc2nc3ccc(OC)cc3s2)c1	·	19%	·
CCc1ccc(NC2CC(=O)N(c3ccc(OC)cc3OC)C2=O)cc1 (stereo unspecified)	-10%	-16%	?
COc1ccc(S(=O)(=O)N(C)c2ccc(C(=O)N3CCOCC3)cc2)cc1	6.3µM*	?	?
O=C(O)CC(c1cccc2ccccc12)n1cccc1 (stereo unspecified)	35µM*	-7%	44
CN(C)CCCNC(CC(=O)Nc1cccc([N+](=O)[O-])c1)C(=O)O (stereo unspecified)	-13%	5%	-12
Cc1ccc(Cn2nnc3c(=O)[nH]c(C4CCN(S(=O)(=O)c5ccccc5)CC4)nc32)cc1	-27%	-14%	13
COc1cccc(C(=O)N/N=C/C(Br)=C/c2ccccc2)c1	-25%	15%	3
O=C(NCCc1cccs1)C12CN(Cc3ccccc3)CC1C(c1cccc([N+](=O)[O-])c1)=NO2 (stereo unspecified)	-17%	?	?
Cn1nnnc1SCC(=O)Nc1ccccc1-c1ccccc1	-3%	13µM*	-29
CC(=O)Nc1sc2c(c1CN1CCN(c3ccc(F)cc3)CC1)CCCC2	-7%	?	4
CCOC(=O)c1[nH]c(C)c(C(=O)N2CCN(c3ccc(F)cc3)CC2)c1C	-1%	5%	-28
COc1ccc(NC(=O)CC2Nc3cc(C)c(C)cc3NC2=O)c([N+](=O)[O-])c1 (stereo unspecified)	·	5%	·
O=c1ccn(Cc2ccccc2)c(=O)n1Cc1ccccc1	-15%	-2%	?
CCn1c(=N)n(CC(=O)c2cccc([N+](=O)[O-])c2)c2ccccc21	-1%	-6%	-6
CN1CCN(c2ccc(S(=O)(=O)N3CCCCC3)cc2[N+](=O)[O-])CC1	·	-2%	·
SMILES	HPGD block	ALDH1A1 inh	PNC inhibitor
CCOC(=O)c1noc(C)c1C(=O)Nc1nccs1	·	-10%	·
COc1cc2c(cc1OC)CN(C(=O)CCCOc1ccc(Cl)cc1Cl)CC2	35µM*	13%	?
Cc1occc1C(=O)NC(C)CCc1ccccc1 (stereo unspecified)	-5%	-2%	-17
CC(=O)N1CCN(CC(=O)Nc2cc([N+](=O)[O-])ccc2Cl)CC1	·	35µM*	·
O=C(O)c1ccc(C(=O)O)cc1	-3%	2%	·
Cc1ccc(S(=O)(=O)CC(C)N2CCN(C3CCCCC3)CC2)cc1 (stereo unspecified)	2%	-10%	?
CCC(C)NC(=O)c1ccc(CSc2nc3ccncc3n2Cc2ccc(F)cc2)cc1 (stereo unspecified)	?	-14%	60
Cc1cc(C)c(NC(=O)CN)c(C)c1	·	4%	·
Cc1cccc(NC(=O)CCS(=O)(=O)c2cccc3nsnc23)c1C	?	25µM*	40
Cc1ccc(NS(=O)(=O)c2cc([N+](=O)[O-])ccc2NNC(=S)Nc2cc(C)ccc2C)c(C)c1	7.9µM*	2.8µM*	?
CCCNC(=O)NC(C(=O)OC)C12CC3CC(CC(C3)C1)C2 (stereo unspecified)	-2%	-2%	29
ClC/C=C/CCl	-8%	-5%	·
CC1CCN(c2nc3c(c(=O)[nH]c(=O)n3C)n2Cc2ccccc2Cl)CC1	-8%	?	?
O=[N+]([O-])c1ccc(Oc2cccnc2)nc1	·	7%	·
O=C(Cc1c[nH]c2ccccc12)Nc1ccccc1N1CCOCC1	·	3%	·
COc1ccc(C2=NN(c3ccccc3)C(=O)/C2=C\c2ccc(O)c(OC)c2)cc1	·	20µM*	·
CC1(C)CCCC2(C)C3C(O)CC2(C)C(O)C31 (stereo unspecified)	5%	10%	·
C/C(CCN1CCCCc2nc(C)c(C)cc21)=N\OC[C@@H](O)COCc1ccco1	·	-3%[13.5 µM]	·
O=C(COC(=O)c1ccc(Cl)nc1)Nc1ccc2c(c1)OCO2	·	-5%	·
CCOc1ccc(N2C(=O)C3Sc4[nH]c(=O)sc4C(/C=C/c4ccccc4)C3C2=O)cc1 (stereo unspecified)	-20%	11µM*	13
Cc1ccccc1CN1CCN(Cc2ccccc2C(F)(F)F)CC1	3%	?	-3
COc1c(O[C@H]2O[C@@H](CO)[C@@H](O)[C@@H](O)[C@@H]2O)cc2c(c1OC)-c1ccc(SC)c(=O)cc1[C@H](NC(C)=O)CC2	2%	3%[20.9 µM]	·
CCOC(=O)Cc1c(C)c2ccc(N(CC)CC)cc2oc1=O	·	?	-27
S=C(Nc1ccccc1)Nc1ccc(OCc2ccccc2)cc1	-6%	2%	67
O=c1[nH]c(/C=C2\C=Nc3ccccc32)c(O)n1Cc1ccccc1F	·	13µM*	·
SMILES	HPGD block	ALDH1A1 inh	PNC inhibitor
CCN1/C(=C/c2ccc3cc(C)cc(C)c3[n+]2CC)Sc2cc(C)ccc21	·	20µM*	·
Cc1cc(NS(=O)(=O)c2ccc(NC(=O)C(C(C)C)N3C(=O)c4ccccc4C3=O)cc2)nc(C)n1 (stereo unspecified)	-11%	-16%	-88*
CC1(C)CC(=O)c2sc(NC(=O)c3cccs3)nc2C1	-8%	16µM*	-10
COc1ccc(N2C(=O)CC(Cc3ccccc3)C2=O)cc1 (stereo unspecified)	-3%	11%	?
CCCC(=O)C1=C(c2ccccc2)C(C#N)(C#N)C(C#N)=C1N	1.4µM*	?	1
O=C(CN1CCc2ccccc2C1)NC1CCCC1	·	-9%	·
C[C@H](N)c1nnc(SCc2c(Cl)cccc2Cl)o1	32µM*	-4%	3
Cc1ccc(C(=O)N2CCOCC2)c(F)c1F	·	7%	·
O=[N+]([O-])c1ccc2c(c1)nc1n2CCCCC1	·	0%	·
O=C(NCC1CCCO1)C(c1cccs1)N(C(=O)c1ccc(CN2CCOCC2)o1)c1ccc(Cl)cc1 (stereo unspecified)	-6%	0%	?
Cc1cc(C(=O)N2CCN(Cc3ccc4c(c3)OCO4)CC2)cs1	-5%	-6%	7
O=C(c1cccc(F)c1)N1CCC[C@@]2(CCN(c3cccc(-c4ccccc4)c3)C2)C1	-16%	?	·
O=C(COC(=O)c1cccs1)NCCC1=CCCCC1	18µM*	8%	?
